Assay results reported in ChEMBL document CHEMBL3988442, “University of Dundee, Small-Polar-MMV Screening Library” (2021).
For some assays here: Potency and affinity values are given separately.

How the values were obtained:
Design in all cases: scale not given: direction of the effect not stated beside the values
[1] = target: Protein translocase subunit SecA (Escherichia coli (strain K12)) (UniProt P10408); experiment: Assay to Identify E. coli SecA ATPase Inhibitors; type: functional; conditions: 30 µM
[2] = target: T1, Ubiquitin-activating enzyme e1, putative (Leishmania donovani (strain BPK282A1)) (UniProt E9BSI1); experiment: Leishmania donovani Ubiquitin Activating Enzyme (LdE1); type: functional; conditions: 30 µM
T1 sequence (whole entry): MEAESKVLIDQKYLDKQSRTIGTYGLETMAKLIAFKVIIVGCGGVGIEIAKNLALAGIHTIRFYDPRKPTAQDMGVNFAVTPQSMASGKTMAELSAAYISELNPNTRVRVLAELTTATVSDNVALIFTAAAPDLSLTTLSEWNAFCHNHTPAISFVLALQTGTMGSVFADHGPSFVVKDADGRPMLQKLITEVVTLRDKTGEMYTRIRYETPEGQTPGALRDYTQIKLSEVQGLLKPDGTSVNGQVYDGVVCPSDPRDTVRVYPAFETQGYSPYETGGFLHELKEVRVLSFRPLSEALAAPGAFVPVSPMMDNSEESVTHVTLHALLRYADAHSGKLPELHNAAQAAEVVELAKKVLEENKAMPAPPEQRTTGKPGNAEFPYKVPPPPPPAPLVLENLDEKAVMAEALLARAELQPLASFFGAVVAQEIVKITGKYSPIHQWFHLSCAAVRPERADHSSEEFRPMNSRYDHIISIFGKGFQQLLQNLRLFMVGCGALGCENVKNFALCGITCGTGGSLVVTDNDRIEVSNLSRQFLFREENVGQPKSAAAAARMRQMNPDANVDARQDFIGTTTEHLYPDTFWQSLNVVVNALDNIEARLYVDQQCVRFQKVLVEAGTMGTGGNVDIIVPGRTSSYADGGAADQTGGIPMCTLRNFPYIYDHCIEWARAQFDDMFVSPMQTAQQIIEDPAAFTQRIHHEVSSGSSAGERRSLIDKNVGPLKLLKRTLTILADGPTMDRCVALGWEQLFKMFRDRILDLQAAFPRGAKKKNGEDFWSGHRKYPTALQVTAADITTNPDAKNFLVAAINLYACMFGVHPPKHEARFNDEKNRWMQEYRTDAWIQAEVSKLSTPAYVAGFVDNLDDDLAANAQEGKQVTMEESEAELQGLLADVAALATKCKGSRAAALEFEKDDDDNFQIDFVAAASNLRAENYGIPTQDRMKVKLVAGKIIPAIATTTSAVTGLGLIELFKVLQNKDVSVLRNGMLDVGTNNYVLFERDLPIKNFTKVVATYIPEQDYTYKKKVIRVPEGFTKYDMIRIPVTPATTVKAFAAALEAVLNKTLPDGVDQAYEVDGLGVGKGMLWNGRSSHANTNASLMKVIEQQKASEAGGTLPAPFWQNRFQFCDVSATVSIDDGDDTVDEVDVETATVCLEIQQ

[3] = target: Sialic acid-binding Ig-like lectin 9 (Homo sapiens) (UniProt Q9Y336); experiment: Hs-Siglec9 ALPHAscreen SOP 20170721; conditions: 10 µM
Trypanosoma cruzi = experiment: Trypanosoma cruzi phosphomannomutase and mannose-1-phosphate guanylyltransferase assay; type: functional; conditions: 10 µM
[4] = target: T2, Arginase-2, mitochondrial (Homo sapiens) (UniProt P78540); experiment: in vitro enzyme assay to detect the production of urea directly proportional to the activity of Arginase II; type: functional; conditions: 33.3 µM; further: in the data most compounds retested in dose-response had high values
T2 sequence (whole entry): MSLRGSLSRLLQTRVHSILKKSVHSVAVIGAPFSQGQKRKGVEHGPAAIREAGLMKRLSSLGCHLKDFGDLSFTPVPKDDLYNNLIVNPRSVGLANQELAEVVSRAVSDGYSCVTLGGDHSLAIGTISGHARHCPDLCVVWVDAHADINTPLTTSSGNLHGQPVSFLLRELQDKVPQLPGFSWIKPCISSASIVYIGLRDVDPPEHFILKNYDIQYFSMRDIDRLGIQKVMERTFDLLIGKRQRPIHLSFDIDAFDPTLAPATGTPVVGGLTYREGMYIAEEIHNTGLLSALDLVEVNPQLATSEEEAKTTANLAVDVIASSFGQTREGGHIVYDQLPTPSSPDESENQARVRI

[5] = target: T3, Proteasome subunit beta (Trypanosoma cruzi) (UniProt O96673); experiment: Trypanosoma cruzi proteasome chymotrypsin-like activity (TcProtChymo) assay.; further: in the data most compounds retested in dose-response had high values; type: functional; conditions: 9.37 µM
T3 sequence (whole entry): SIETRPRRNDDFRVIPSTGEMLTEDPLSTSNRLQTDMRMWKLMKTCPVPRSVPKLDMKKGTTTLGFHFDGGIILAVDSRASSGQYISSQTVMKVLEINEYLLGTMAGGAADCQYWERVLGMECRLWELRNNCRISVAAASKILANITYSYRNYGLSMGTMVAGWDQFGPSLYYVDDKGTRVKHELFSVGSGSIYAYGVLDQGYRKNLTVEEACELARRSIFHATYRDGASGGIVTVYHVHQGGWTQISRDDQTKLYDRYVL

Homo sapiens = species on record: Homo sapiens; experiment: To identify inhibition of the IFN signalling (Jak-Stat) pathway via expression of an eGFP reporter gene under the control of an IFN-stimulated response element (ISRE) containing MxA promoter.; type: functional; conditions: 30 µM
[6] = target: T4, Tyrosyl-tRNA synthetase, putative (Trypanosoma cruzi (strain CL Brener)) (UniProt Q4DSP6); experiment: Trypanosoma cruzi tyrosyl tRNA synthetase (TcYRS) _High Tyrosine SOP; type: functional; conditions: 30 µM; further: in the data most compounds retested in dose-response had high values
T4 sequence (whole entry): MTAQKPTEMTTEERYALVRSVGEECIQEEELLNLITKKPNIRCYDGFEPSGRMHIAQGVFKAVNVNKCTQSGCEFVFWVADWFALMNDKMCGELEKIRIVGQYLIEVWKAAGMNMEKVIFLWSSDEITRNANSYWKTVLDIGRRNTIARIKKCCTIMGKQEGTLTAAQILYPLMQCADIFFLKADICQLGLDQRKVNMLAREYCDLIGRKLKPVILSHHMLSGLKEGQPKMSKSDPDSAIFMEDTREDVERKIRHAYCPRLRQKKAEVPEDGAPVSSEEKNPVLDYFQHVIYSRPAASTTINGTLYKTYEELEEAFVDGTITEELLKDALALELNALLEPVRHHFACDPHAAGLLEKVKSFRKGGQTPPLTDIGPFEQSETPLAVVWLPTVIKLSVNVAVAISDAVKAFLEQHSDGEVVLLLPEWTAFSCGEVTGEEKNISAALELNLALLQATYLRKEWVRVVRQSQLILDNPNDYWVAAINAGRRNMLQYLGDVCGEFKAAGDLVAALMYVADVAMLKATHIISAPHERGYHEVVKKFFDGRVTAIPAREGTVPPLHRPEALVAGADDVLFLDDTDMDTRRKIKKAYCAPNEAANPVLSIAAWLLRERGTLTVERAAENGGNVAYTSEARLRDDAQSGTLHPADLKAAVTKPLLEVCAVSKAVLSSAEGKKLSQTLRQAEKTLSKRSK

[7] = target: T4, Tyrosyl-tRNA synthetase, putative (Trypanosoma cruzi (strain CL Brener)); experiment: Trypanosoma cruzi tyrosyl tRNA synthetase (TcYRS) SOP; type: functional; conditions: 30 µM
[8] = target: Chromo domain-containing protein 1 (Saccharomyces cerevisiae (strain ATCC 204508 / S288c) (Baker's yeast)) (UniProt P32657); experiment: ScCHD-1 Enzyme Inhibition Assay; type: functional; conditions: 30 µM; further: in the data most compounds retested in dose-response had high values
Sequence of Chromo domain-containing protein 1 (Saccharomyces cerevisiae (strain ATCC 204508 / S288c) (Baker's yeast)) (P32657 whole entry, the tested form may be a part): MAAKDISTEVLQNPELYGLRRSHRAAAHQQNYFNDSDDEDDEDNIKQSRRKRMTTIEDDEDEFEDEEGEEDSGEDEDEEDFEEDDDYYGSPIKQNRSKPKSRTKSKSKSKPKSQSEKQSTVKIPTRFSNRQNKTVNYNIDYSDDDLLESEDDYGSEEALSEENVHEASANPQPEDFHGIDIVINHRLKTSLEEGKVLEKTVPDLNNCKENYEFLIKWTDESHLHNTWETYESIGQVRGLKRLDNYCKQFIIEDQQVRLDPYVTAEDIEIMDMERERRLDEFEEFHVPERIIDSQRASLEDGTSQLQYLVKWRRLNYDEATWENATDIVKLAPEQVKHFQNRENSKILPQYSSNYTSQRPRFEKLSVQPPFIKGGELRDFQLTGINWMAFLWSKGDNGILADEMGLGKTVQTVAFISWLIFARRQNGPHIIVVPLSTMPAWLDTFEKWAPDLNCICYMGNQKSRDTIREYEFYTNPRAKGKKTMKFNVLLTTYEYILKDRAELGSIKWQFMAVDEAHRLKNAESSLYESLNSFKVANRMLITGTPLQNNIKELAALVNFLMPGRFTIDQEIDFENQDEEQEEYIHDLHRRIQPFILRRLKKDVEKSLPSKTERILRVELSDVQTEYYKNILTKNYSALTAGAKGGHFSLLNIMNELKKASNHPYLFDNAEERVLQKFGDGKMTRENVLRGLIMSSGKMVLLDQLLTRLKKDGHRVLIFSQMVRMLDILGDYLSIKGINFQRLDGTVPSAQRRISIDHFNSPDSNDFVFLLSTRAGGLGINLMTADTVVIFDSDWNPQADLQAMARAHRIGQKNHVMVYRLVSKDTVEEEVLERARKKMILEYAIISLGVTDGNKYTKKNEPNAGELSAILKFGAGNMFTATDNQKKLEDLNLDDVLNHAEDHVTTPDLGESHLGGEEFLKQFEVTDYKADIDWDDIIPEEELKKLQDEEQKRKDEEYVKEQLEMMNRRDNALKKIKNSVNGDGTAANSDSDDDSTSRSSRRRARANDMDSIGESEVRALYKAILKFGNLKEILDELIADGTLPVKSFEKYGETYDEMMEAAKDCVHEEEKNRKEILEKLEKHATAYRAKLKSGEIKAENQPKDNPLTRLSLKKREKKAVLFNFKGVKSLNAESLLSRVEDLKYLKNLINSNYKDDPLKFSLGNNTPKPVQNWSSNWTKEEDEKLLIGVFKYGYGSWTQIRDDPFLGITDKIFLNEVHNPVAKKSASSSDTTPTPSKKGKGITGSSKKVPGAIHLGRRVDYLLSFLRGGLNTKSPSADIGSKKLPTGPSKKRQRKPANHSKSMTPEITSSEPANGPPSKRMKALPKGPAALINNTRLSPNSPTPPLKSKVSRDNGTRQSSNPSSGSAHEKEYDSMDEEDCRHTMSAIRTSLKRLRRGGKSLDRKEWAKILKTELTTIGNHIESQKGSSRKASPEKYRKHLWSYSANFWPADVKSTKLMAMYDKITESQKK

Sequence of Protein translocase subunit SecA (Escherichia coli (strain K12)) (P10408 whole entry): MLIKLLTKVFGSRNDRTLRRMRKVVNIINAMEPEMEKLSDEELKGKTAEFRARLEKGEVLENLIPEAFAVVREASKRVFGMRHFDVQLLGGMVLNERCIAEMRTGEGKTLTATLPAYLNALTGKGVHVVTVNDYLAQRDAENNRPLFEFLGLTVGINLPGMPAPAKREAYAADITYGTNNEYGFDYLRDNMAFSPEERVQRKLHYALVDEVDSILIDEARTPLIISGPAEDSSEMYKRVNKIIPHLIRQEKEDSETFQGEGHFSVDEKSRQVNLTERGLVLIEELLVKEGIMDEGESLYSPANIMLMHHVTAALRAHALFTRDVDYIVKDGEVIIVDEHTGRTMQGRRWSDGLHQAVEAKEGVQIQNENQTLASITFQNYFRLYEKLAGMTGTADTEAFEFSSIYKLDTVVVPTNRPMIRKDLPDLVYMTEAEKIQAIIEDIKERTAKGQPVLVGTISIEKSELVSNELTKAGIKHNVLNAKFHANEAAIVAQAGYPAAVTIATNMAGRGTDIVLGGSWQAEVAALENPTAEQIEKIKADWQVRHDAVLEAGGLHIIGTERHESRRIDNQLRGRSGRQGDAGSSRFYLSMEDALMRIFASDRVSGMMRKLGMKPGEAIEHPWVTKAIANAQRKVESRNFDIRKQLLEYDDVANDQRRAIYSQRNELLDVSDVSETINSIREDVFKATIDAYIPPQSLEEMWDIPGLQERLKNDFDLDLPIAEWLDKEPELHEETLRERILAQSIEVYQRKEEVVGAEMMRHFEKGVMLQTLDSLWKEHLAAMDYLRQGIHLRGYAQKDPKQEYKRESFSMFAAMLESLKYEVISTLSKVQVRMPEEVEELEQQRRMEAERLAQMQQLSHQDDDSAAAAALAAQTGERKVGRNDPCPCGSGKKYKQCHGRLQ
Sequence of Sialic acid-binding Ig-like lectin 9 (Homo sapiens) (Q9Y336 whole entry): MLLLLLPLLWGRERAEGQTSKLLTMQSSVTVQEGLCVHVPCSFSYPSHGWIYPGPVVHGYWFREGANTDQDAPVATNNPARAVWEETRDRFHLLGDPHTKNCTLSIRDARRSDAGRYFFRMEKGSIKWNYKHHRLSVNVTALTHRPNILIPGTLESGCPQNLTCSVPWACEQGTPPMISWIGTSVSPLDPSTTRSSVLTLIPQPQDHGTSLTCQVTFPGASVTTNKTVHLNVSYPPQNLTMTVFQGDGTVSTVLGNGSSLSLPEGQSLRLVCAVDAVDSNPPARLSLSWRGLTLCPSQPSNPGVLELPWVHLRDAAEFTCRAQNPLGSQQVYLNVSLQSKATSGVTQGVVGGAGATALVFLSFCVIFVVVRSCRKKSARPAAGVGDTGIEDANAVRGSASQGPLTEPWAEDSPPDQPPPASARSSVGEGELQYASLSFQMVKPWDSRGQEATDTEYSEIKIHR

| SMILES | Percent Effect [1] [%] | Percent Effect [2] [%] | Percent Effect [3] [%] | Percent Effect (Trypanosoma cruzi) [%] | Percent Effect [4] [%] | Percent Effect [5] [%] | Percent Effect (Homo sapiens) [%] | Percent Effect [6] [%] | Percent Effect [7] [%] | Percent Effect [8] [%] |
| --- | --- | --- | --- | --- | --- | --- | --- | --- | --- | --- |
| O=C(C1CCC1)N1CCn2c(COc3ncccn3)nnc2C1 | -7.65 | 3.9 | -3.93 | -5.36 | -11.7 | 12.8 | 6.38 | 0.526 | 5.13 | -2.55 |
| COc1ccccc1OCC(=O)NS(=O)(=O)c1ccccc1Br | -3.71 | 13 | 10.4 | 5.78 | 5.12 | 3.51 | 4.3 | 0 | 16.5 | -9.19 |
| Cn1cc(-c2nc(CN3CCc4c(ncn4C4CC4)C3)cs2)cn1 | 0.667 | -2.6 | 12.4 | 3.54 | -0.615 | 3.33 | 8.83 | 0.98 | 4.71 | -7.98 |
| Cc1cc(C(=O)NCc2ccc(N3CCCC(C(N)=O)C3)cc2)no1 (stereo not given) | -3.67 | 10.7 | 2.55 | 3.01 | 4.88 | 11.1 | 3.86 | 2.63 | 5.13 | -7.24 |
| CCn1cc(S(=O)(=O)N(C)Cc2c(Br)cnn2CC)c(C)n1 | 8.78 | 12 | -0.969 | -3.55 | 3.54 | 16.6 | 20.6 | 3.17 | 7.5 | -17.9 |
| O=C1C(NCc2nnc3n2CCCC3)CCN1c1ccccc1 (stereo not given) | -2.98 | 10.3 | -1.63 | 8.17 | 7.79 | -2.99 | 18.5 | 3.35 | 13.2 | -2.81 |
| COCCC(=O)N1CCCC2(CCC(=O)N2CCOC)CC1 (stereo not given) | -2.63 | 11.7 | -2.38 | -4.13 | 4.57 | -1.97 | 11.1 | 2.9 | 2.5 | -3.46 |
| Cc1c(F)cc(C(=O)O)cc1S(=O)(=O)Nc1ccc2c(c1)OCCO2 | -4.72 | 5.13 | 0.878 | 7.42 | -4.51 | 2.82 | -3.86 | -5.26 | 1.21 | -2.48 |
| Cc1cnc(CN(C)C2CCN(Cc3nc4ccccc4n3C)C2)o1 (stereo not given) | -2.3 | 16 | -6.81 | 3.21 | -4.43 | 22.6 | -0.979 | 14.2 | 17.9 | -12.5 |
| Cc1ccc(OCC(=O)NS(=O)(=O)c2c(C)noc2C)cc1C | -7.75 | -5.13 | -10.8 | -1.41 | 0.41 | 0.0853 | 17.7 | -5.26 | -6.02 | -0.0938 |
| CCNC(=O)CCN1CCC(c2cc(N3CCOCC3)nc(C)n2)CC1 | -3.37 | 5.41 | 12.8 | 5.92 | 16.4 | 6.51 | 17.2 | 2.66 | 9.76 | 98.8 |
| CC(C)(C)c1cn2nc(N3CCCC3Cn3cncn3)sc2n1 (stereo not given) | 0.788 | 17.9 | -6.25 | 2.72 | 6.15 | 17.1 | 12.8 | 3.35 | 20.5 | -6.04 |
| O=C(Nc1ccccc1)N1CCn2nnc(COc3cccnc3)c2C1 | -6.28 | 6.49 | -0.598 | -0.487 | 4.86 | 5.56 | -5.86 | 8.95 | 15.4 | 5.54 |
| COc1ccc(CC(=O)N2CCCC(n3cc(C)cn3)C2)cc1F (stereo not given) | -2.21 | -2.67 | 3.32 | 0.201 | 2.66 | 4.16 | 3.46 | 2.63 | 2.56 | -4.37 |
| Cc1nn(C)c(Cl)c1CNCc1ccc(OCC(N)=O)cc1 | -6.28 | 10.7 | 0.0227 | 4.42 | 2.22 | 10.9 | 16.6 | 1.58 | 12.8 | -10.2 |
| O=C1NCCN(CC2CC2)C12CCN(Cc1ccc3c(c1)OCO3)CC2 | -1.54 | 19.5 | 3.24 | -8.47 | 6.07 | 16.9 | 30.6 | 4.74 | -7.69 | -3.74 |
| CCC1CN(C(=O)NCCOc2ccc3c(c2)OCO3)CCO1 (stereo not given) | 1.77 | 18.2 | -3.28 | -3.36 | 5.53 | 15.4 | 1.58 | 4.9 | 16.5 | -6.67 |
| NC(=O)c1cc(NC(=O)NCCc2cc(F)cc(F)c2)ccc1F | -0.0438 | 10.4 | 8.44 | 0.56 | -2.66 | 5.26 | -4.36 | 5.88 | 23.5 | -11.6 |
| CC(Cn1cccn1)NC(=O)N1CCN(Cc2cccs2)CC1 (stereo not given) | -1.74 | 18.7 | -3.71 | 5.42 | -3.1 | 17.4 | 12.5 | 2.63 | 12.8 | 71.3 |
| Cc1cc2cc(C(=O)N3CC[C@H](O)[C@]4(CCCO4)C3)ccc2o1 | -4.25 | 17.3 | 3.44 | 2.17 | -3.1 | 8.37 | -3.08 | 6.35 | 12.5 | -20.9 |
| O=S(=O)(CCNC1CCc2ncnn2C1)c1ccccc1 (stereo not given) | -0.316 | 0 | 9.36 | 0.746 | -1.43 | 5.09 | 0.944 | 1.96 | 4.71 | 5.51 |
| CCn1cnnc1CNC(=O)N1CCC(C(=O)NC)CC1 | -5.88 | 5.33 | 0.795 | -4.42 | -2.66 | 1.78 | 10.8 | -0.526 | 2.56 | -6.68 |
| CCOCC1CC2(CCN(C(=O)c3ccccc3F)CC2)CO1 (stereo not given) | -6.56 | 6.49 | -7.4 | -3.41 | -7.29 | -0.794 | -3.95 | 2.63 | 7.69 | -0.095 |
